In all, about 5,500 compounds went through this assay and about 2,000 (36%) were called active. About 18% were inconclusive and are not listed. No stated cut-off is given here; in the data, active means normalized growth mostly below about 0.91 (no sharp cut-off); inconclusive means no clear call, values can overlap the other calls; inactive means mostly above about 0.92. The list shows a part of the results.
Test: chemical genetic growth profiling, strain panel (AID 1159580);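 further: tested at 20 µM; growth read once vehicle control cultures reached saturation at 30 °C; 1 = growth at the plate median or of vehicle wells; lower values mean less growth of the strain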
Details: growth OD

Measured: normalized growth

c1ccc2c(c1)[nH]c1cnccc12
inactive: S. cerevisiae deletion strains, locus YJR066W, strain TOR1, hits give low values 0.956 | S. cerevisiae deletion strains, locus YKL009W, strain mrt4, hits give low values 1.01 | S. cerevisiae deletion strains, locus YKL068W, hits give low values 0.975 | S. cerevisiae deletion strains, locus YKL085W, strain MDH1 (second series), hits give low values 0.98 | S. cerevisiae deletion strains, locus YKL085W, strain MDH1, hits give low values 0.98 | S. cerevisiae deletion strains, locus YKL160W, strain elf1, hits give low values 1.01 | S. cerevisiae deletion strains, locus YKL190W, strain CNB1, hits give low values 0.993 | S. cerevisiae deletion strains, locus YKR001C, strain vps1, hits give low values 0.962 | S. cerevisiae deletion strains, locus YKR026C, strain gcn3, hits give low values 0.986 | S. cerevisiae deletion strains, locus YKR091W, strain srl3, hits give low values 1 | S. cerevisiae deletion strains, locus YLL001W, strain dnm1, hits give low values 1 | S. cerevisiae deletion strains, locus YLL026W, hits give low values 0.996 | S. cerevisiae deletion strains, locus YLL041C, strain sdh2, hits give low values 1 | S. cerevisiae deletion strains, locus YLR027C, strain aat2, hits give low values 1.01 | S. cerevisiae deletion strains, locus YLR039C, strain RIC1, hits give low values 0.893 | S. cerevisiae deletion strains, locus YLR058C, strain SHM2, hits give low values 1.01 | S. cerevisiae deletion strains, locus YLR102C, strain apc9, hits give low values 0.972 | S. cerevisiae deletion strains, locus YLR113W, strain HOG1, hits give low values 1.03 | S. cerevisiae deletion strains, locus YLR221C, strain rsa3, hits give low values 1 | S. cerevisiae deletion strains, locus YLR258W, strain gsy2, hits give low values 0.998 | S. cerevisiae deletion strains, locus YLR262C, strain YPT6 (second series), hits give low values 0.948 | S. cerevisiae deletion strains, locus YLR262C, strain YPT6, hits give low values 0.947 | S. cerevisiae deletion strains, locus YLR268W, strain sec22, hits give low values 0.952 | S. cerevisiae deletion strains, locus YLR320W, strain mms22, hits give low values 0.994 | S. cerevisiae deletion strains, locus YLR330W, strain CHS5, hits give low values 0.976 | S. cerevisiae deletion strains, locus YLR342W, strain FKS1 (second series), hits give low values 1.02 | S. cerevisiae deletion strains, locus YLR342W, strain FKS1, hits give low values 1 | S. cerevisiae deletion strains, locus YLR357W, strain rsc2, hits give low values 0.99 | S. cerevisiae deletion strains, locus YLR370C, strain arc18, hits give low values 1 | S. cerevisiae deletion strains, locus YLR371W, strain rom2, hits give low values 0.983 | S. cerevisiae deletion strains, locus YLR384C, strain iki3, hits give low values 0.992 | S. cerevisiae deletion strains, locus YLR418C, strain cdc73, hits give low values 1.02 | S. cerevisiae deletion strains, locus YML016C, strain PPZ1, hits give low values 0.991 | S. cerevisiae deletion strains, locus YML032C, strain rad52, hits give low values 1.02 | S. cerevisiae deletion strains, locus YML120C, strain ndi1, hits give low values 1 | S. cerevisiae deletion strains, locus YML124C, strain tub3, hits give low values 0.987 | S. cerevisiae deletion strains, locus YMR058W, strain fet3, hits give low values 0.996 | S. cerevisiae deletion strains, locus YMR078C, strain ctf18, hits give low values 0.956 | S. cerevisiae deletion strains, locus YMR125W, strain sto1, hits give low values 0.996 | S. cerevisiae deletion strains, locus YMR129W, hits give low values 1.01 | S. cerevisiae deletion strains, locus YMR205C, strain PFK2, hits give low values 0.977 | S. cerevisiae deletion strains, locus YMR223W, strain ubp8, hits give low values 1 | S. cerevisiae deletion strains, locus YMR231W, strain pep5, hits give low values 0.994 | S. cerevisiae deletion strains, locus YMR263W, strain SAP30, hits give low values 0.982 | S. cerevisiae deletion strains, locus YMR307W, strain GAS1, hits give low values 1.23 | S. cerevisiae deletion strains, locus YNL067W, strain RPL9B, hits give low values 0.986 | S. cerevisiae deletion strains, locus YNL071W, strain lat1, hits give low values 1.01 | S. cerevisiae deletion strains, locus YNL153C, strain GIM3, hits give low values 0.971 | S. cerevisiae deletion strains, locus YNL183C, strain NPR1, hits give low values 0.965 | S. cerevisiae deletion strains, locus YNL209W, strain ssb2, hits give low values 1.01 | S. cerevisiae deletion strains, locus YNL233W, strain BNI4, hits give low values 0.984 | S. cerevisiae deletion strains, locus YNL248C, strain rpa49, hits give low values 1.01 | S. cerevisiae deletion strains, locus YNL250W, strain rad50, hits give low values 0.941 | S. cerevisiae deletion strains, locus YNL271C, strain bni1, hits give low values 0.985 | S. cerevisiae deletion strains, locus YNL298W, strain CLA4, hits give low values 0.984 | S. cerevisiae deletion strains, locus YNL307C, strain MCK1, hits give low values 0.976 | S. cerevisiae deletion strains, locus YNL322C, strain KRE1 (second series), hits give low values 1 | S. cerevisiae deletion strains, locus YNR049C, strain mso1, hits give low values 1.01 | S. cerevisiae deletion strains, locus YNR052C, strain pop2, hits give low values 0.997 | S. cerevisiae deletion strains, locus YOL012C, strain htz1 0.866 | S. cerevisiae deletion strains, locus YOL147C, strain pex11, hits give low values 0.988 | S. cerevisiae deletion strains, locus YOR001W, strain rrp6, hits give low values 0.996 | S. cerevisiae deletion strains, locus YOR061W, strain CKA2, hits give low values 1.01 | S. cerevisiae deletion strains, locus YOR069W, strain VPS5, hits give low values 0.998 | S. cerevisiae deletion strains, locus YOR070C, strain gyp1, hits give low values 1.01 | S. cerevisiae deletion strains, locus YOR080W, strain dia2, hits give low values 0.986 | S. cerevisiae deletion strains, locus YOR083W, strain WHI5, hits give low values 1 | S. cerevisiae deletion strains, locus YOR106W, strain vam3, hits give low values 1 | S. cerevisiae deletion strains, locus YOR136W, strain idh2, hits give low values 0.974 | S. cerevisiae deletion strains, locus YOR144C, strain elg1, hits give low values 0.99 | S. cerevisiae deletion strains, locus YOR184W, strain ser1, hits give low values 0.995 | S. cerevisiae deletion strains, locus YOR231W, strain MKK1, hits give low values 1.03 | S. cerevisiae deletion strains, locus YOR265W, strain rbl2, hits give low values 0.994 | S. cerevisiae deletion strains, locus YOR270C, strain vph1, hits give low values 1 | S. cerevisiae deletion strains, locus YOR290C, strain snf2, hits give low values 1.03 | S. cerevisiae deletion strains, locus YOR316C, strain cot1, hits give low values 0.988 | S. cerevisiae deletion strains, locus YPL051W, strain arl3, hits give low values 1 | S. cerevisiae deletion strains, locus YPL055C, strain LGE1, hits give low values 0.991 | S. cerevisiae deletion strains, locus YPL078C, strain atp4, hits give low values 1 | S. cerevisiae deletion strains, locus YPL106C, strain sse1, hits give low values 0.983 | S. cerevisiae deletion strains, locus YPL240C, strain hsp82, hits give low values 1.02 | S. cerevisiae deletion strains, locus YPL241C, strain CIN2, hits give low values 1.01 | S. cerevisiae deletion strains, locus YPL256C, strain CLN2, hits give low values 1.02 | S. cerevisiae deletion strains, locus YPR119W, strain clb2, hits give low values 0.979 | S. cerevisiae deletion strains, locus YPR141C, strain kar3, hits give low values 0.984 | S. cerevisiae deletion strains, locus YPR163C, strain tif3, hits give low values 0.985 | S. cerevisiae deletion strains, locus YPR167C, strain met16, hits give low values 0.986 | S. cerevisiae deletion strains, strain wtn01, hits give low values 0.95 | S. cerevisiae strains, strain wild type, hits give low values 0.999

Source: PubChem BioAssay AID1159580 (chemical genetic matrix, 2015)
